High-throughput results as filed in PubChem BioAssay.
ST2 IL33 inh: inhibitors of human ST2 (IL1RL1) binding to IL-33; 78,000 compounds, 2.3% hits; AlphaLISA ST2-Fc/biotin-IL-33 interaction, 1 h; inhibition, % for hits at 17 µM; in the data active = inhibition above about 30%
Target sequence (Q01638 whole entry, looked up): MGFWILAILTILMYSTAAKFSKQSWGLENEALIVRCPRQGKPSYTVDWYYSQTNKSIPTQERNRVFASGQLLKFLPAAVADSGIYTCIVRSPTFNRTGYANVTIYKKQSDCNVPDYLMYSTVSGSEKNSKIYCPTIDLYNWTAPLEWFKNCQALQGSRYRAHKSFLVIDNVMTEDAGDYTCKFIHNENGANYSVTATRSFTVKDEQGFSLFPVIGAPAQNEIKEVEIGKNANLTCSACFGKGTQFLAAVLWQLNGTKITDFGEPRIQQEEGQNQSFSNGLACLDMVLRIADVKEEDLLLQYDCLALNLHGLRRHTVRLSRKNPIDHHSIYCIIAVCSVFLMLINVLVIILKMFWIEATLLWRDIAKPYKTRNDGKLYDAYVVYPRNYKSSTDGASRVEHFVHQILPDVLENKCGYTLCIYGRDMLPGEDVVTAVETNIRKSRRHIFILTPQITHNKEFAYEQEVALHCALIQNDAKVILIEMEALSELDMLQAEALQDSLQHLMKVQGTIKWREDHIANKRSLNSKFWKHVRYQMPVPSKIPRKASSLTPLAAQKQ
Of the large screens only hits and unclear results are named; the others gave an inactive call; ! = not confirmed by another sample. This is one part of a sample in which hits are shown more often than they occur.

C#CCOc1c(Br)cc(C=O)cc1OCC	none
O=[N+]([O-])c1ccc(N2CCN(S(=O)(=O)c3ccc(Cl)c(Cl)c3)CC2)cc1NC1CC1	ST2 IL33 inh 30.0%
COc1cc(/C=C2\C=C(c3ccc(Cl)cc3)OC2=O)c([N+](=O)[O-])cc1OC	none
Cc1nc(SCC(=O)N2CCC(C)CC2)c2c(=O)n(C)c(=O)n(C)c2n1	none
COc1ccccc1C1=NC(=O)CS1	none
CC(=O)N1CCC(C(=O)NC(CC(C)C)c2ncnn2C)CC1 (stereo not drawn)	none
O=C1OC(c2ccc(Cl)cc2Cl)=N/C1=C\c1ccccc1	none
COc1ccc2cc3cc(C(=O)N4CCN(C)CC4)sc3nc2c1	none
Cc1nc(SCC(=O)NCCc2ccccc2)c2c3c(sc2n1)CCC3	none
O=C(NCCCc1ccccc1)c1ccc(Nc2cc(-c3ccccc3)ncn2)cc1	none
Cc1cccc(C)c1NC(=O)c1cc2ccccc2o1	none
Cc1c(Cl)ccc(S(=O)(=O)NCCOC23CC4CC(CC(C4)C2)C3)c1Cl	none
COc1ccccc1N1CCN(CC2CC=CCC2)CC1 (stereo not drawn)	none
NC(=O)c1ccc(NS(=O)(=O)c2cccs2)cc1	none
COc1ccc2nc(N=C(N)N)nc(C)c2c1	none
O=C(O)C[C@@H]1CCN(C(=O)Cc2ccccc2)C[C@@H]1CCN1CCN(c2cccc(C(F)(F)F)c2)CC1	none
COc1ccc2oc(C(=O)c3ccccc3)c(N)c2c1	ST2 IL33 inh 35%
Cc1nc(SCc2ccc(Cl)cc2)nc2ccccc12	none
CC(=O)NC12CC3CCC(CC(C3)C1)C2	none
O=C(NCCN1CCN(C(=O)c2ccc(Cl)cc2Cl)CC1)C(=O)Nc1ccc(F)cc1	none
COC(=O)c1cc2c(s1)CN(c1cc(C)cc(C)c1)C2	none
O=C1C(Nc2ccc(O)cc2)=CC(=NS(=O)(=O)c2cccs2)c2ccccc21	ST2 IL33 inh 88%
O=C1/C(=C/c2cc(O)c(O)c(O)c2)Oc2cc(O)cc(O)c21	none
CC(=O)N1c2ccc(N=Cc3cc(Br)cc(Br)c3O)cc2CC1C (stereo not drawn)	none
CN1CCN(c2ncccc2CNC(=O)c2cn3cc(Cl)cnc3n2)CC1	none
CCn1c2ccccc2c2nnc(SCC(=O)N3CCCc4ccccc43)nc21	none
CCc1ccc(C2NC(=O)NC(C)=C2C(=O)OCC2CCCO2)cc1 (stereo not drawn)	none
CCCOc1ccc(C(=O)Nc2ccccc2[N+](=O)[O-])cc1	ST2 IL33 inh 39.0%
CC(C)(O)C#Cc1ccccn1	none
NC(=O)COc1ccccc1O	none
CC(C)c1ccc(C(=O)Nc2cccc(-c3nc4ncccc4o3)c2)cc1	none
Cc1c(N=Cc2cc([N+](=O)[O-])ccc2N(C)C2CCCCC2)c(=O)n(-c2ccccc2)n1C	ST2 IL33 inh 47%
COc1ccc(CNC(=O)C[C@@H]2O[C@H](CNCc3ccccn3)[C@@H](O)[C@H]2O)cc1	none
CCCOc1ccc(C(=O)Nc2ccc(Cc3ccncc3)cc2)cc1	none
CN(C)C(=O)c1ccc2c(c1)N(C)C(CC(=O)NCCc1ncnn1C)CO2 (stereo not drawn)	none
Cc1c(Cl)c(C(=O)NCC(C)Oc2cccnc2)nn1C (stereo not drawn)	none
O=C1c2ccccc2C(=O)N1CN(C(=O)c1ccccc1)c1ccc(F)cc1	ST2 IL33 inh 77.0%
COc1cc(C=Nc2c(C)n(C)n(-c3ccccc3)c2=O)c([N+](=O)[O-])cc1OC	none
CCCn1cnc2cc(NCc3ccncc3)ccc21	none
CCOc1cc(C2C3=C(CC(C)(C)CC3=O)Nc3ccccc3N2C(C)=O)ccc1OC(C)=O (stereo not drawn)	none
CC1=C(C(=O)Nc2ccccc2)C(c2cccnc2)n2nc(SCc3ccccc3)nc2N1 (stereo not drawn)	none
Cc1cc(Br)ccc1OCC(=O)NCC1CCCO1 (stereo not drawn)	none
N#C/C(=C\c1ccc(Br)o1)c1nc(-c2ccc(Cl)cc2)cs1	ST2 IL33 inh 31%
CC1CCc2cc(F)ccc2N1C(=O)c1ccc([N+](=O)[O-])cc1 (stereo not drawn)	none
CCOC(=O)C1C(=O)C=C(c2ccc(OC)c(OC)c2)CC1c1cccs1 (stereo not drawn)	none
Cc1cc(C(F)(F)F)c(C#N)c(SCC(=O)c2ccc([N+](=O)[O-])cc2)n1	ST2 IL33 inh 60%
O=C(O)C[C@@H]1CCN(C(=O)c2ccccc2)C[C@@H]1CCN1CCN(c2cccc(C(F)(F)F)c2)CC1	none
CCCCNC(=O)Cn1cnc2c1c(=O)n(C)c(=O)n2C	none
CCNCC(O)CN1CCC(C)CC1 (stereo not drawn)	none
CSc1nnc2c(n1)OC(c1ccc(C)o1)N(C(C)=O)c1ccccc1-2 (stereo not drawn)	none
O=C(CSc1ncn[nH]1)Nc1cc(C(F)(F)F)ccc1Cl	none
CC(=O)N1/C(=C/c2ccc([N+](=O)[O-])cc2)C(=O)c2ccccc21	ST2 IL33 inh 51%
Cc1c(Cl)ccc2c1=NC(=O)C=2c1sc(Nc2ccc(Br)cc2)nc1O	none
O=C1C[C@H]2CC[C@@H](CN1)N2CCn1c(=O)oc2ccccc21	none
O=[N+]([O-])c1cc(C=Nc2c(-c3ccco3)nc3ccccn23)c(Cl)cc1Cl	ST2 IL33 inh 44%
CCOc1ccc(S(=O)(=O)N(CC)Cc2ccccc2)c2cccnc12	none
CCc1ccc(N=Cc2cc(Br)ccc2O)cc1	ST2 IL33 inh 36%
Cc1ccc(Sc2c(C)nn(C(C)(C)C)c2OC(=O)c2ccco2)cc1	none
CC1CN(C(=O)c2ccccc2)OC(c2cccc(O)c2)O1 (stereo not drawn)	none
CC(C)C1Oc2ccc(Cl)cc2C2CC(c3cccs3)=NN21 (stereo not drawn)	ST2 IL33 inh 34.0%
COc1ccc(N=Cc2cc3c(cc2O)OC(N)=C(C#N)C3c2cccc(F)c2)cc1 (stereo not drawn)	ST2 IL33 inh 33%
c1ccc2sc([C@H]3CCNC3)nc2c1	ST2 IL33 inh 32%
CCc1ncc(CN2CCC(C(=O)Nc3cccc(-c4cccc(F)c4)c3)CC2)cn1	none
CCc1nc2ccc(C(=O)NCc3cccnc3)cc2nc1CC	none
CC(=O)Nc1ccc(-c2nc3cc4sc(-c5ccc(NC(C)=O)cc5)nc4cc3s2)cc1	none
COc1ccc(C2C(C#N)=C(N)Oc3n[nH]c(-c4ccc5ccccc5c4)c32)cc1OC (stereo not drawn)	none
O=C(O)CCC(=O)N1CC[C@H](c2nc3ccccc3s2)C1	none
Cc1cc(NC(=O)/C=C\c2ccc3c(c2)OCO3)nc2c1c(=O)oc1ccccc12	ST2 IL33 inh 43%
CCOc1ccc(/C=C2\N=C(c3ccccc3Cl)OC2=O)cc1	none
N#CC1=C(N)Oc2cc(N)ccc2C1c1cccc(I)c1 (stereo not drawn)	none
CC(C)c1ccc(C(=O)CSc2ncn[nH]2)cc1	ST2 IL33 inh 30%
O=C(Nc1nccs1)c1ccc2nc(-c3ccco3)c(-c3ccco3)nc2c1	ST2 IL33 inh 30.0%
Cc1c(N=Cc2cc([N+](=O)[O-])ccc2O)c(=O)n(-c2ccccc2)n1C	none
CC(=O)C(C)n1c(CN2CCOCC2)nc2c1c(=O)[nH]c(=O)n2C (stereo not drawn)	none
Cc1cccc(NS(=O)(=O)c2ccc(F)cc2)c1	none
Cc1c(C(=O)Nc2ccccc2[N+](=O)[O-])csc1-c1ccccc1	ST2 IL33 inh 35.0%
COc1ccc(C2=Cc3cc(OC)c(OC)cc3/C(=C/c3ccc(OC)c(OC)c3)O2)cc1	none
Cc1cc(OCC(O)CNC2CCSCC2)ccc1Cl (stereo not drawn)	none
CCOc1ccc(S(=O)(=O)N=C2C=C(Nc3ccc(O)cc3)C(=O)c3ccccc32)cc1	ST2 IL33 inh 84%
Nc1ncnc(Nc2ccc(Oc3ccccc3)cc2)c1[N+](=O)[O-]	none
Cc1ccc(-n2nc3ccc(NC(=O)c4ccccc4F)cc3n2)cc1	none
